Data from PubChem BioAssay (NCI).
Compounds without any hit were thinned out: in the full panel of roughly 83,000, 20% have a hit.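 96-well plates, one dose, 48 hours. Percent growth reported; active if below 10.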 The source made the active and inactive calls.

Tested on: MOLT-4 leukemia
Experiment: NCI-60 one-dose screen, 48 h (100 = growth as untreated, 0 = no growth, -100 = all killed)
Conditions: 10 µM unless noted
Protocol: Growth inhibition of the MOLT-4 human tumor cell line is measured as a screen for anti-cancer activity. Cells are grown in 96 well plates and exposed to the test compound for 48 hours. Compounds are tested at a single concentration, which is 10^-5 M for most compounds. The reported endpoint is percent growth (GI% or GIPRCNT), where numbers from 0 - 100% represent growth inhibition, and numbers from -100% - 0 represent cell death. For example, a value of 40 represents 60% growth inhibition. A value of 0 means no net growth occurred over the course of the experiment. A value of -40 indicates 40% of cells at the beginning of the experiment died by the end of the experiment. A value of -100 means all cells are dead at the end of the experiment.
NCI-60 Human Tumor Cell Lines Screen was performed using the standard one-dose NCI protocol, which is described in more detail at https://dtp.cancer.gov/discovery_development/nci-60/default.htm.
Compounds with GIPRCNT values below 10 were considered active. Activity score was based on GIPRCNT using the following formula: […]
Score is 0 for GIPRCNT values of 100 or above, 50 for GIPRCNT values of 0, and 100 for GIPRCNT values of -100.

SMILES	growth
Clc1cccc(Cl)c1C1CSc2ccccc2N=C1c1ccccc1 (stereo not given)	20.1% (inactive)
Cc1ccc(C)c2c1CCC2=O	121% (inactive)
Nc1ncnc2c1ncn2C1OC(CO)C2OC21 (stereo not given)	111% (inactive)
Nc1cc2ccccc2c(O)c1O	-6.45% (active)
O=C1C=C[C@H](O)[C@@]2(CO)O[C@@H]12	26.9% (inactive)
NC(CO)(CO)c1ccccc1	108% (inactive)
Cc1ccc(NC(=S)N2CCOCC2)cc1C	100% (inactive)
CC(=O)c1cccc(N(C)S(=O)(=O)c2ccc(C)cc2)c1	94.9% (inactive)
Cc1ccc([N+](=O)[O-])c(C)n1	115% (inactive)
CC(=O)[C@@]1(O)CC[C@H]2[C@@H]3CC[C@@H]4CC(=O)CC[C@]4(C)[C@H]3[C@@H](O)C[C@@]21C	94.5% (inactive)
O=C(c1ccccc1)c1ccc(-c2ccc(O)cc2)cc1	120% (inactive)
O=S(=O)(OCCOS(=O)(=O)c1ccccc1)c1ccccc1	93% (inactive)
CC(C)C(C)(C)C(=O)C(C)(C)C(C)(C)C	110% (inactive)
C/C=C/C1OCC(CC)C(CCC)O1 (stereo not given)	94% (inactive)
O=S(=O)(O)c1ccc(O)c(C2CCCCC2)c1	99.9% (inactive)
Oc1ccc2ccccc2c1CN1CCOCC1	99.6% (inactive)
CC(=O)c1cccc(NS(=O)(=O)c2ccc(C)cc2)c1	73.9% (inactive)
C=CCN1CCCC1=O	93.8% (inactive)
O=[n+]1ccn([O-])c2ccccc21	102% (inactive)
C=C1SC(=Nc2c(C)cccc2C)N(c2nc(Cl)nc(Cl)n2)C12CCCCC2	95.5% (inactive)

SMILES	growth
O=C(CCCl)OCCOc1ccccc1	92.1% (inactive)
CC(=O)N=c1ccc2nc3c(cc(N)c4ccccc43)oc-2c1	-37.2% (active)
N#Cc1ccc2nc[nH]c2c1	109% (inactive)
Cc1cccc(-[n+]2noc(N)n2)c1	72.8% (inactive)
C=CCC(OC(C)=O)c1ccc(C(C)C)cc1 (stereo not given)	105% (inactive)
Cc1cc2c(C(C)C)c(O)c(O)c(C=Nc3ccccc3[N+](=O)[O-])c2c(O)c1-c1c(C)cc2c(C(C)C)c(O)c(O)c(C=Nc3ccccc3[N+](=O)[O-])c2c1O	26.2% (inactive)
COC(=O)C1=C(C)C(=O)CC1	101% (inactive)
COC(CCCl)c1ccc(Cl)cc1 (stereo not given)	95% (inactive)
CC1(C)OC(=O)CC1=O	85.1% (inactive)
CSc1nc2[nH]ncc2c(=O)[nH]1	110% (inactive)
CCOS(=O)(=O)c1ccc([N+](=O)[O-])cc1	98.5% (inactive)
OCC1CCC(O)C(CO)N1 (stereo not given)	106% (inactive)
NC(=S)N/N=C/c1ccc(OC(=O)COc2ccc(Cl)cc2)cn1	16.5% (inactive)
NCCCN1CCCC1=O	97.1% (inactive)
CC(=O)c1cccc(O)c1	95.9% (inactive)
ClCc1cccc2c(CCl)cccc12	27.7% (inactive)
CC(C)(CC(=O)O)CC(=O)O	100% (inactive)
CCN(CC)CCN1CNC(=S)NC1	97.1% (inactive)
Cc1c(Cl)cccc1N=C=S	109% (inactive)
Nc1ccc(F)c(Cl)c1F	108% (inactive)
